Screen size: about 5,500 compounds; about 2,000 (36%) were called active. Roughly 18% stayed inconclusive and do not appear here. Rule as the data show it: active = normalized growth mostly below about 0.91 (no sharp cut-off); inconclusive = no clear call, values can overlap the other calls; inactive = mostly above about 0.92. Some of the results follow.
Assay: chemical genetic growth profiling, strain panel (AID 1159580);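 also: tested at 20 µM; growth read once vehicle control cultures reached saturation at 30 °C; 1 = growth at the plate median or of vehicle wells; lower values mean less growth of the strain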
Conditions: S. cerevisiae deletion strains, growth OD
[1] = locus YDL101C, strain DUN1, hits give low values
[2] = locus YHR030C, strain SLT2, hits give low values

Measured: normalized growth

CCCc1cnc(N2CCCN(C(=S)Nc3cccnc3)CC2)nc1
inactive: locus YAL013W, strain DEP1, hits give low values 0.998 | locus YBR229C, strain ROT2, hits give low values 0.997 | locus YCL061C, strain MRC1, hits give low values 1.01 | [1] 1.06 | locus YDR150W, strain NUM1, hits give low values 1.03 | locus YEL061C, strain CIN8, hits give low values 0.959 | locus YGR078C, strain PAC10, hits give low values 1.02 | [2] 1.05 | locus YHR087W, strain rtc3, hits give low values 0.992 | locus YJR043C, strain POL32, hits give low values 1.03 | locus YJR075W, strain HOC1, hits give low values 1.03 | locus YLR039C, strain RIC1, hits give low values 1 | locus YLR058C, strain SHM2 (second series), hits give low values 0.996 | locus YLR085C, strain ARP6, hits give low values 1.04 | locus YLR262C, strain YPT6, hits give low values 1.01 | locus YML094W, strain GIM5, hits give low values 1.02 | locus YMR219W, strain ESC1, hits give low values 1.01 | locus YMR263W, strain SAP30, hits give low values 1.03 | locus YNL153C, strain GIM3, hits give low values 1.02 | locus YNL298W, strain CLA4 (second series), hits give low values 0.999 | locus YNL322C, strain KRE1, hits give low values 0.987 | locus YNR030W, strain Alg12, hits give low values 1.01 | locus YPL055C, strain LGE1, hits give low values 1.02 | locus YPL241C, strain CIN2, hits give low values 1.02 | locus YPR135W, strain CTF4, hits give low values 1.07

FC(F)(F)c1ccnc(N2CCCN(C(=S)Nc3ccc(Cl)cc3Cl)CC2)n1
inactive: locus YAR019C, strain CDC15, hits give low values 0.974 | locus YBL105C, strain PKC1, hits give low values 0.977 | locus YBR135W, strain CKS1, hits give low values 0.972 | locus YBR136W, strain MEC1, hits give low values 0.973 | locus YBR160W, strain CDC28, hits give low values 0.974 | locus YDL017W, strain CDC7, hits give low values 0.966 | locus YDL028C, strain MPS1, hits give low values 0.975 | [1] 0.975 | locus YDL108W, strain KIN28, hits give low values 0.975 | locus YDL132W, strain cdc53, hits give low values 0.977 | locus YDL214C, strain PRR2, hits give low values 0.966 | locus YDR052C, strain DBF4, hits give low values 0.972 | locus YDR054C, strain cdc34, hits give low values 0.976 | locus YDR226W, strain ADK1, hits give low values 0.982 | locus YDR477W, strain SNF1, hits give low values 0.985 | locus YER123W, strain YCK3, hits give low values 1 | locus YER133W, strain GLC7, hits give low values 0.993 | locus YFL009W, strain cdc4, hits give low values 0.98 | locus YFL029C, strain CAK1, hits give low values 0.963 | locus YFR003C, strain YPI1, hits give low values 0.972 | locus YFR019W, strain FAB1, hits give low values 0.996 | locus YFR028C, strain CDC14, hits give low values 0.979 | locus YGR040W, strain KSS1, hits give low values 0.985 | locus YGR052W, strain FMP48, hits give low values 1.04 | locus YGR092W, strain DBF2, hits give low values 0.9 | locus YHR079C, strain IRE1, hits give low values 0.848 | locus YHR082C, strain KSP1, hits give low values 1.08 | locus YHR205W, strain SCH9, hits give low values 0.946 | locus YIL147C, strain SLN1, hits give low values 0.972 | locus YJL095W, strain BCK1, hits give low values 0.942 | locus YJL128C, strain PBS2, hits give low values 0.978 | locus YJL157C, strain FAR1, hits give low values 0.981 | locus YJR016C, strain ILV3, hits give low values 0.989 | locus YJR066W, strain TOR1 (second series), hits give low values 0.953 | locus YJR066W, strain TOR1, hits give low values 1.03 | locus YKL048C, strain ELM1, hits give low values 0.961 | locus YKL067W, strain YNK1, hits give low values 0.973 | locus YKL101W, strain HSL1, hits give low values 0.958 | locus YKL193C, strain SDS22, hits give low values 0.978 | locus YKL203C, strain TOR2, hits give low values 1.02 | locus YLR133W, strain CKI1, hits give low values 0.979 | locus YLR403W, strain SFP1, hits give low values 0.982 | locus YML070W, strain DAK1, hits give low values 0.972 | locus YMR001C, strain CDC5, hits give low values 0.971 | locus YMR205C, strain PFK2 (second series), hits give low values 0.968 | locus YMR277W, strain FCP1, hits give low values 0.973 | locus YNL006W, strain LST8, hits give low values 0.98 | locus YNL020C, strain ARK1, hits give low values 0.966 | locus YNL161W, strain CBK1, hits give low values 0.982 | locus YNL183C, strain NPR1, hits give low values 1.01 | locus YNL207W, strain RIO2, hits give low values 0.964 | locus YNL222W, strain SSU72, hits give low values 0.978 | locus YNL307C, strain MCK1 (second series), hits give low values 0.95 | locus YOL078W, strain AVO1, hits give low values 0.986 | locus YOL136C, strain PFK27, hits give low values 0.959 | locus YOR061W, strain CKA2, hits give low values 0.961 | locus YOR119C, strain RIO1, hits give low values 1.06 | locus YOR231W, strain MKK1, hits give low values 0.873 | locus YOR329C, strain SCD5, hits give low values 0.973 | locus YPL031C, strain PHO85, hits give low values 0.975 | locus YPL153C, strain RAD53, hits give low values 0.982 | locus YPL204W, strain HRR25, hits give low values 0.966 | locus YPL209C, strain IPL1, hits give low values 0.973 | locus YPR025C, strain CCL1, hits give low values 0.976 | locus YPR106W, strain ISR1, hits give low values 0.977 | locus YPR111W, strain DBF20, hits give low values 0.96 | strain NNK1, hits give low values 0.962 | strain TSCII, hits give low values 0.978
active: [2] 0.712 | locus YLR113W, strain HOG1, hits give low values 0.689 | locus YPL256C, strain CLN2, hits give low values 0.777
